A selection: hits, their analogues and other compounds. The true share with any hit is near 6.5%.
A340 absorber: compound light absorbance at 340 nm, profiling panel, artefact control, biochemical, MLSMR library, data from PS, PMK, MK assays | compound absorbance at 340 nm, fold over control | 65,000 tested, under 10 active | fold change at 10 µM;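 active = at 10 µM dose, initial 340 nm absorbance at least 2 fold that of control wells; inactive = change under 2 fold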;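 also: initial absorbance extrapolated from kinetic A340 decline of NADH oxidation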
PMK inhibit: S. pneumoniae PMK inhibitors, primary screen, biochemical, mevalonate pathway, pilot trial included; phosphomevalonate kinase (Streptococcus pneumoniae D39); purified PMK, PK/LDH-coupled NADH absorbance 340 nm; inhibition, % at 10 µM; 0.49% of 65,000 active; AID 539, 2006;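 active = top-ranked compounds by inhibition in the single 10 µM screen, taking a fixed number of the strongest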;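 also: 0% = full reaction with DMSO carrier and 100% = background rate without enzyme reaction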
DPM-DC inhibit: S. pneumoniae DPM-DC inhibitors, primary screen, biochemical, PK/LDH-coupled NADH fluorescence | diphosphomevalonate decarboxylase (Streptococcus pneumoniae D39) | purified DPM-DC | calls only at 10 µM | 0.49% of 65,000 active;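 active = the 320 compounds with the highest percent inhibition in the single-dose primary screen, excluding strongly autofluorescent ones, cut at about 32% in these data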;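 also: kinetic rate of NADH fluorescence loss reporting ADP formed by the decarboxylase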
NADH enzymes: inhibitors of PK/LDH coupling enzymes, profiling panel, artefact control, biochemical, MLSMR library; coupled PK/LDH NADH assays, four targets; IC50, µM (highest dose often 10 µM), without a hit: at the highest dose inhibition; 0.02% of 65,000 active;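 active = single-dose screening hits from any of four coupled enzyme assays that gave an IC50 when retested across doses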;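 also: the DPM-DC format reads NADH fluorescence rather than 340 nm absorbance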
Spn MK inh: S. pneumoniae MK inhibitors, primary screen, biochemical, PK/LDH-coupled NADH absorbance; mevalonate kinase [Streptococcus pneumoniae D39]; 0.48% of 65,000 active; inhibition, % at 10 µM; AID 555, 2006; purified MK, PK/LDH-coupled NADH absorbance 340 nm;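 active = ranked among the strongest by inhibition in the single 10 µM screen, a fixed top-ranked set picked for dose follow-up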
Autofluor 339: intrinsic fluorescence of library compounds, ex339/em460 – biochemical, MLSMR library, data from DPM-DC assay, artefact control, profiling panel; compound autofluorescence, ex339/em460 nm, NADH buffer; stronger effect = higher value; 1 = no-compound wells, NADH background; fluorescence fold increase at 10 µM; 5.5% of 65,000 active; AID 709, 2007;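 active = at 10 µM, mean starting fluorescence two-fold or more over control wells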;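 also: signal is the first read of a kinetic run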
The depositor's hits bear a star; i = inactive; nt = no result given; + = active, no number.

SMILES	A340 absorber	PMK inhibit	DPM-DC inhibit	NADH enzymes	Spn MK inh	Autofluor 339
CC1(C)CC(=O)c2cc(OCC(=O)NCCCN3CCN(c4ccccc4F)CC3)ccc2O1	1	13.0	nt	2.0%	0.0	3.42*
O=C(NCc1cccnc1)c1cnc2sccn2c1=O	1.2	0.0	nt	1.0%	2.0	2.2*
Cc1ccc(Cn2c(NCCCn3ccnc3)nc3c2c(=O)n(C)c(=O)n3C)cc1	0.99	8.0	i	7.0%	12.0	1.11
Cc1ccc(-n2nc(C(=O)NCc3ccco3)c3c4ccccc4n(C)c3c2=O)cc1	1.04	5.0	i	2.0%	0.0	2.24*
CN(C)C(=O)CSc1cccc2cccnc12	1.04	6.0	nt	7.0%	7.0	3.85*
CCN(CC)c1cc(C)c2cc(NC(=O)CNC(C)=O)ccc2n1	1.13	0.0	nt	7.0%	13.0	2.2*
CC(C)CCn1c(SCC(N)=O)nc2c1c(=O)n(C)c(=O)n2C	1.02	4.0	i	2.0%	2.0	0.96
CCCCNC(=O)c1c(N)n(/N=C/c2cccnc2)c2nc3ccccc3nc12	1.05	2.0	i	6.0%	11.0	1.25
COC(=O)COc1ccc(Oc2nc(SC)nc(N(C)C)n2)nn1	1	3.0	i	2.0%	3.0	1.07
Cc1cccn2c(=O)c3cc(C(=O)NC4CCS(=O)(=O)C4)sc3nc12 (configuration not stated)	1.09	9.0	nt	6.0%	3.0	2.12*
CC(=O)c1cc2c(cc1NC(=O)CCCC(=O)O)OCO2	1.04	6.0	i	4.0%	5.0	1.53
CCOC(=O)N1CCC(N2C(=O)c3ccccc3C2Nc2ccc3c(C)cc(=O)oc3c2)CC1 (configuration not stated)	1.06	10.0	nt	3.0%	4.0	2.48*
CC(Oc1ccc(Cl)cc1Cl)C(=O)Nc1ccc2oc(-c3ccncc3)nc2c1 (configuration not stated)	1.02	5.0	nt	9.0%	12.0	3.83*
c1ccc(Cn2c(CNc3nc4ccccc4n3CCN3CCOCC3)nc3ccccc32)cc1	0.99	0.0	i	4.0%	11.0	1.07
N#Cc1nc(-c2ccc(OCc3ccccc3)cc2)oc1NCc1ccco1	1.06	10.0	i	7.0%	12.0	2.41*
COCCn1c(Cc2ccccc2)nnc1SCC(=O)N(C)C	0.98	17.0	i	7.0%	5.0	1.11
COc1ccc(-c2cc(C(=O)OCC(=O)N(C)C)c3ccccc3n2)cc1	1.07	12.0	+	19.0%	7.0	2.54*
CCOc1ccc(C2C(C(=O)OC)=CN(CCOC)C=C2C(=O)OC)cc1	1.08	0.0	nt	3.0%	6.0	2.47*
COc1ccc(C2C(C#N)=C(SC)NC3=C2C(=O)CC(C)(C)C3)cc1 (configuration not stated)	1.06	3.0	i	4.0%	4.0	1.12
COC(=O)c1cc2c(ccn2-c2ccc(F)cc2)n1CC(=O)N1CCN(C(=O)c2ccco2)CC1	1.05	0.0	nt	5.0%	9.0	3.51*
COc1ccc(CN/C(C)=C(/C#N)C(N)=O)cc1OC	1.02	11.0	i	6.0%	6.0	0.99
O=C(Cc1ccc(Cl)cc1)Nc1ccc2oc(-c3ccncc3)nc2c1	1.08	0.0	nt	2.0%	4.0	3.62*
CCN(Cc1ccncc1)S(=O)(=O)c1ccc(C(C)=O)cc1	0.98	14.0	i	8.0%	9.0	1.06
C=CCc1c(C)nc2c(C(=O)O)cnn2c1C	1.01	14.0	i	5.0%	0.0	1.89
O=C(c1ccco1)N1CCN(Cc2cccc(F)c2)CC1	1.01	7.0	i	5.0%	8.0	1.14
CC1(C)Cc2c(sc3c4nnnn4c4nnnn4c23)CO1	1.04	12.0	i	12.0%	3.0	1.37
Clc1cccc(Nc2ncnc3c2cnn3-c2ccccc2)c1	1.04	6.0	i	2.0%	1.0	2.12*
CCc1cc2c(=O)c(-c3nc4ccccc4n3C)c(C)oc2c(CN2CCN(C)CC2)c1O	1.13	5.0	+	17.0%	6.0	3.53*
CCOCCn1c(=O)c2c(nc3n2CCN3c2ccc(CC)cc2)n(C)c1=O	1.05	14.0	i	7.0%	7.0	1.22

Source: PubChem BioAssay
